# Results reported in PubChem BioAssay (NCATS).
# Records with an inconclusive call do not appear. A call without a number means that no potency is given here. Some compounds were tested as several samples or in several runs, with calls that do not always agree. The source made the active and inactive calls. Calls come from the whole dose curve; as a rule, active = well fitted inhibition curve with a large enough effect; inconclusive = small, poorly fitted or top-dose-only effect; inactive = no such curve, though single readings can be large or run the other way.
# Assay: NS1 protein of Zika virus - qHTS assay to identify small molecule inhibitors in human HEK 293 cells (AID 1347053); note: nearly all actives have a fitted effect of over 55% in size
# Settings: HEK293 ZIKV MR766 infection, NS1 TR-FRET, 24 h; series mostly up to 46.1 µM
# Excerpt: National Center for Advancing Translational Sciences [NCATS]
# Johns Hopkins University School of Medicine
# The non-structural 1 (NS1) protein of zika virus is known to associate with the viral replication complex. This cell-based TR-FRET ZIKV NS-1 assay measures the increased NS-1 protein in human HEK 293 cells after a 24-hour Zika virus infection by a TR-FRET assay readout. A decrease in the Time-resolved fluorescence energy transfer (TR-FRET) signal in this assay by small molecule treatment indicates an inhibitory effect of the small molecule on the expression of Zika virus NS1 correlating with Zika virus replication.
# HEK 293 cells were cultured in EMEM (ATCC, Cat. # 30-2003) medium with 10% fetal bovine serum (GE healthcare Life Sciences, Cat. # SH30071.03), and 1% Pen/Strep (Gibco, Cat. # 15140-122). Cells were seeded in the assay plate and incubated at 37 C with 5% CO2 for 20 hours. Compounds were added to cells and incubated for one hour before addition of ZIKV MR766 strain solution to cells (MOI = 0.5). After an incubation at 37 C for 24 hours, the reagent mixture of TR-FRET ZIKV NS1 assay using two anti-ZIKV NS1 antibodies was added to assay plates. The TR-FRET signals in assay plates were measured using an Envision plate reader (PerkinElmer). Data were normalized by using the cell-containing wells without ZIKV as a negative control (0% NS-1) and wells containing ZIKV infected cells as a positive control (100% NS-1 level).
# Potency is the fitted concentration of half-maximal effect.
row,SMILES,Potency
1,O=C1Cc2cc(CCN3CCN(c4nsc5ccccc45)CC3)c(Cl)cc2N1,inactive
2,Cn1c(=O)c2[nH]cnc2n(C)c1=O,inactive
3,CN1CCC(=C2c3ccccc3CC(=O)c3sccc32)CC1,inactive
4,OCCN1CCN(CCCN2c3ccccc3Sc3ccc(C(F)(F)F)cc32)CC1,16.6 µM (active) and inactive
5,C[C@](N)(Cc1ccc(O)c(O)c1)C(=O)O,inactive
6,NCCS(=O)(=O)O,inactive
7,CCCNCC(O)COc1ccccc1C(=O)CCc1ccccc1 (stereo not given),inactive
8,CN(Cc1cnc2nc(N)nc(N)c2n1)c1ccc(C(=O)N[C@@H](CCC(=O)O)C(=O)O)cc1,inactive
9,Cc1ccccc1N1C(=O)c2cc(S(N)(=O)=O)c(Cl)cc2NC1C (stereo not given),inactive
10,CNCCCC12CCC(c3ccccc31)c1ccccc12,20.9 µM (active)
11,CC(C(=O)O)c1cccc(C(=O)c2ccccc2)c1 (stereo not given),inactive
12,CC1(CN2CCC(n3c(=O)[nH]c4ccccc43)CC2)OCc2ccccc2-n2cccc21 (stereo not given),inactive
13,CC(C)C(=O)Nc1ccc([N+](=O)[O-])c(C(F)(F)F)c1,inactive
14,CC#C[C@]1(O)CC[C@H]2[C@@H]3CCC4=CC(=O)CCC4=C3[C@@H](c3ccc(N(C)C)cc3)C[C@@]21C,inactive
15,CCN1CCCC1CNC(=O)c1cc(S(=O)(=O)CC)c(N)cc1OC (stereo not given),inactive
16,CC1COc2c(N3CCN(C)CC3)c(F)cc3c(=O)c(C(=O)O)cn1c23 (stereo not given),inactive
17,COC(=O)Nc1nc2ccc(C(=O)c3cccs3)cc2[nH]1,235 nM (active) and inactive
18,CCCCc1oc2ccccc2c1C(=O)c1cc(I)c(OCCN(CC)CC)c(I)c1,29.6 µM (active) and inactive
19,CN1C2CCC1CC(OC(=O)C(CO)c1ccccc1)C2 (stereo not given),inactive
20,COc1ccc2[nH]cc(CCNC(C)=O)c2c1,inactive

row,SMILES,Potency
1,Cc1ccc(C(=O)Nc2ccc(S(=O)(=O)O)c3cc(S(=O)(=O)O)cc(S(=O)(=O)O)c23)cc1NC(=O)c1cccc(NC(=O)Nc2cccc(C(=O)Nc3cc(C(=O)Nc4ccc(S(=O)(=O)O)c5cc(S(=O)(=O)O)cc(S(=O)(=O)O)c45)ccc3C)c2)c1,inactive
2,CCc1cccc2c3c([nH]c12)C(CC)(CC(=O)O)OCC3 (stereo not given),inactive
3,COc1ccc2c(c1)c(CC(=O)O)c(C)n2C(=O)c1ccc(Cl)cc1,inactive
4,CS(=O)(=O)Nc1ccc([N+](=O)[O-])cc1Oc1ccccc1,inactive
5,NS(=O)(=O)c1cc2c(cc1Cl)NCNS2(=O)=O,inactive
6,COc1cc2c(c(OC)c1OC)-c1ccc(OC)c(=O)cc1[C@@H](NC(C)=O)CC2,inactive
7,Nc1nnc(-c2cccc(Cl)c2Cl)c(N)n1,inactive
8,CN(C)CCOC(c1ccccc1)c1ccccc1,inactive
9,CN(C)C(=N)N=C(N)N,inactive
10,CS(=O)(=O)CCNCc1ccc(-c2ccc3ncnc(Nc4ccc(OCc5cccc(F)c5)c(Cl)c4)c3c2)o1,inactive
11,CC(C)(C)C(=O)Oc1ccc(S(=O)(=O)Nc2ccccc2C(=O)NCC(=O)O)cc1,inactive
12,CN(C)C(=O)C(CCN1CCC(O)(c2ccc(Cl)cc2)CC1)(c1ccccc1)c1ccccc1,inactive
13,CC12CC3CC(C)(C1)CC(N)(C3)C2,inactive
14,COc1ccc(C2CNC(=O)C2)cc1OC1CCCC1 (stereo not given),inactive
15,Cc1cnc(C(=O)NCCc2ccc(S(=O)(=O)NC(=O)NC3CCCCC3)cc2)cn1,inactive
16,CCOC(=O)C(C)(C)Oc1ccc(Cl)cc1,inactive
17,Cc1cc(C(C)(C)C)cc(C)c1CC1=NCCN1,inactive
18,Cn1c(=O)c2c(ncn2C)n(C)c1=O,inactive
19,Clc1ccccc1C(c1ccccc1)(c1ccccc1)n1ccnc1,inactive
20,O=c1c(-c2ccc(O)cc2)coc2cc(O)cc(O)c12,inactive
